Measurements: the supplement of paper PMC13380429

System: Vero E6 infected with SARS-CoV-2
Experiment: inhibition of SARS-CoV-2 cytopathic effect; higher = more antiviral protection, active = above 15
Settings: 48 h

Measured: inhibition of SARS-CoV-2 cytopathic effect

C=C[C@]1(C)C[C@@H](OC(=O)CSC(C)(C)CNC(=O)[C@H](N)C(C)C)[C@]2(C)[C@H](C)CC[C@]3(CCC(=O)[C@H]32)[C@@H](C)[C@@H]1O [valnemulin]
inactive: 1 nM -0.47% | 8.33 nM -0.46% | 100 nM -2.63% | 833.33 nM -4.5% | 10000 nM -4.72%

OC[C@H]1O[C@H]([S-])[C@H](O)[C@@H](O)[C@@H]1O.[Au+] [aurothioglucose]
inactive: 1 nM 0.67% | 8.33 nM -0.7% | 100 nM -0.3% | 833.33 nM 0.93% | 10000 nM 0.69%

CCCCCCNC(=O)Nc1ccc(S(=O)(=O)Nc2ccc(CCNC[C@H](O)COc3ccc(O)cc3)cc2)cc1
inactive: 1 nM 0.66% | 8.33 nM 0.75% | 100 nM 0.54% | 833.33 nM 2.18% | 10000 nM 1.5%

Cc1coc2c1C(=O)C(=O)c1c-2ccc2c(C)cccc12 [tanshinone-I]
inactive: 1 nM 1.07% | 8.33 nM -0.7% | 100 nM 0.25% | 833.33 nM -2.81% | 10000 nM -1.34%

O=c1c(O)c(-c2ccc(O)cc2O)oc2cc(O)cc(O)c12 [morin]
inactive: 1 nM -1.74% | 8.33 nM -0.07% | 100 nM -0.4% | 833.33 nM -4.13% | 10000 nM 0.27%

CC1(N)CCN(c2cnc(-c3cccc(Cl)c3Cl)c(N)n2)CC1
inactive: 1 nM -2.86% | 8.33 nM 2.23% | 100 nM 2.58% | 833.33 nM -1.51% | 10000 nM -9.83%

O=C1NC(=O)c2cc(Nc3ccc(F)cc3)c(Nc3ccc(F)cc3)cc21
inactive: 1 nM 1.21% | 8.33 nM -0.56% | 100 nM -1.81% | 833.33 nM 0.4% | 10000 nM 10.3%
